Bioassay records as filed in PubChem.
aSyn rescue = alpha-synuclein toxicity inhibition in yeast. AID 652106. 0.14% of 370,000 active. Potency, µM (top dose mostly 46.1 µM), for inactives: at the highest dose growth rescue (activation), actives largely listed as activators. Yeast expressing alpha-synuclein, growth rescue, BacTiter-Glo, 24 h; note: potency is the fitted concentration of half-maximal effect; % of control where 0% means no effect; nearly all actives have a fitted effect of over 65% in size
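Readout is rescue of growth in alpha-synuclein-expressing yeast, so inhibitors of toxicity appear as activators. Growth after 24 hr at 30 deg C in galactose medium is quantified by luminescence.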
TDP43 rescue = TDP-43 toxicity inhibition in yeast. TDP-43 expressing yeast growth rescue, BacTiter-Glo, 24 h. Potency, µM (series often up to 46.1 µM), without a hit: at the top dose growth rescue (activation), actives largely listed as activators. 1.8% of 410,000 active. AID 652104; note: potency is the fitted concentration of half-maximal effect; % of control where 0% means no effect; nearly all actives have a fitted effect of over 50% in size
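Yeast expressing TDP-43 (pregrown in raffinose, seeded at OD600=0.02 in galactose medium) exposed to compounds 24 hr at 30 deg C. Growth read by BacTiter-Glo luminescence; rescue of toxicity appears as increased signal.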
Abeta yeast res = A-beta toxicity reversal in yeast; Potency, µM (top dose mostly 46.1 µM), actives largely listed as activators; yeast expressing A-beta42, growth rescue, OD600, 48 h; response scale: 0% DMSO, 100% iron-clioquinol control; 0.063% of 410,000 active; note: potency is the fitted concentration of half-maximal effect; nearly all actives have a fitted effect of over 55% in size
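Yeast A-beta toxicity model in growth medium with pinned compounds, 48 h at 30 C; growth read as absorbance at 600 nm. Normalized to FeCl3/clioquinol equimolar mix (positive) and DMSO (negative).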
FUS yeast rescue = FUS proteinopathy suppression in yeast. S. cerevisiae FUS-expressing, growth rescue, OD600, 24 h. Potency, µM (titrated, usually from 76.6 µM), usual class: activators. 0.24% of 390,000 active. AID 1347120;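 note: potency is the fitted concentration of half-maximal effect; plate controls were DMSO vehicle for no effect and reference control for full effect; nearly all actives have a fitted effect of over 55% in size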
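Galactose (2%) drives FUS expression in yeast precultured in raffinose; seeding density OD 0.005. Test compounds incubated 24hr at 30C and 99% humidity before absorbance at 600 nm was measured.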
pAkt inh = inhibitors of Akt phosphorylation | Neuro2A IGF-stimulated pAkt S473 HTRF, 20 min; active compounds read low | 0.32% of 360,000 active | activity change, % for hits at 50 µM; in the data active = activity change below about -80%; inconclusive = mostly about -51% to -80%; note: % is set by controls: 0 for no effect and ±100 for the full control effect
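Neuro2A cells (4,500/well, DMEM with 0.5% FBS) were treated with compound at a single 50 µM final concentration, stimulated with 6 nM IGF for 20 min at 37 °C, and lysed. Phospho-Akt Ser473 was read by HTRF as 665/615 ratio ×10^4.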
* = called active by the depositor; i = inactive; ? = inconclusive; · = not tested or not shown; ! = not confirmed by another sample. Rows were chosen to be rich in hits. Some 2.3% of all compounds tested hit in one or more screens of this group. Unless noted, calls come from the whole dose curve; as a rule, active = well fitted curve in the direction sought with a large enough effect; inconclusive = small, poorly fitted or top-dose-only effect, or another doubt; inactive = no such curve, though single readings can be large; an effect the other way counts as inactive or inconclusive.

SMILES	aSyn rescue	TDP43 rescue	Abeta yeast res	FUS yeast rescue	pAkt inh
CCOc1ccc(C(=O)c2cn(CC(=O)Nc3ccc4c(c3)OCO4)c3ccc(OCC)cc3c2=O)cc1	·	8%	i	i	·
Cc1ccc2nc(-c3ccc(C#N)cc3)c(Cc3cccc(Cl)c3)n2c1	?	35µM*	i	i	i
CCCc1cc(C(=O)N/N=C/c2ccc(CC)s2)c2ccccc2n1	-8%	-11%	i	i	-118%*
O=C(O)CC1(CC(=O)Nc2ccc3sccc3c2)CCCCC1	-15%	7.9µM*	i	i	i
Fc1cccc(-c2oncc2-c2nnnn2-c2ccc(Cl)cc2)c1	14%	11µM*	i	i	i
COc1ccc2[nH]c(=O)c(CN(C(=O)c3cccc(Cl)c3)c3ccccc3C)cc2c1	·	25%	i	i	·
O=C(Nc1ncc(Cc2ccccc2Cl)s1)c1ccc2c(c1)CC(c1ccccc1)OC2=O (configuration not stated)	·	17%	i	i	·
Cc1cccc(N2CCN(C(=O)c3cc4ccc5cccnc5c4[nH]3)CC2C)c1 (configuration not stated)	·	8.9µM*	i	?	·
CC(=O)Nc1ccc(NS(=O)(=O)c2ccc(-c3cnc(C4CC4)o3)cc2)cc1	-2%	-9%	i	i	i
CCCCC(c1nnnn1CC1CCCO1)N1CCN(c2ccccc2)CC1 (configuration not stated)	1%	7%	i	i	i
CCOc1nc(NCCO)nc(NCCC2=CCCCC2)n1	-1%	2%	i	i	i
O=C(Nc1ccc(Cl)c(Cl)c1)N1N=CCC1c1ccccc1 (configuration not stated)	-16%	22µM*	i	?	i
O=C(Nc1nc(-c2ccco2)cs1)c1ccccc1	-51%	13µM*	i	i	i
COc1cccc(C(=O)NC2CCN(C(=O)N3c4ccccc4Sc4ccccc43)CC2)c1	-14%	?	i	?	i
Fc1ccc(Cn2cc(C(=S)N3CCOCC3)c3ccccc32)cc1	-33%	?	i	i	i
CCOC(=O)Cc1nnc(NC(=O)c2ccco2)s1	11%	-13%	i	i	-122%*
Cc1nn(-c2nc(-c3ccco3)cc(C(F)(F)F)n2)c(C)c1Cl	7%	11%	i	i	-116%*
N#C/C(=C\c1ccc(-c2cc(Cl)ccc2Cl)o1)C(=O)Nc1cccc2ncccc12	2%	·	·	·	·
Cc1cc(Cl)ccc1OCC(=O)N1CCCN(C(=O)COc2ccc(Cl)cc2C)CC1	?	25µM*	i	·	i
COCCCn1c(-c2ccccc2)nc2ccccc2c1=O	2%	12%	i	i	-121%*
Cc1ccc(NC(=O)CN2C(=O)CCSc3ccccc32)c(C)c1	3%	16µM*	i	i	·
Cc1cc(C)c(S(=O)(=O)NCC(c2cccs2)S(=O)(=O)c2ccccc2)c(C)c1 (configuration not stated)	·	2.8µM*	i	i	·
CCOc1ccc(/C=C/c2nc(C#N)c(N3CCCCC3)o2)cc1	·	?	?	i	·
O=S(=O)(Nc1nc2ccccc2nc1Cl)c1ccc(Cl)cc1	-14%	?	i	i	i
COc1ccc(-c2csc(N3CCN(C(=O)c4ccco4)CC3)n2)cc1	-15%	20µM*	i	i	i
SMILES	aSyn rescue	TDP43 rescue	Abeta yeast res	FUS yeast rescue	pAkt inh
Cc1ccc(C)c(NC(=O)CN2C(=O)CCc3cc(S(=O)(=O)N4CCCCC4)ccc32)c1	·	-3%	i	?	·
C=CCOc1c(Br)cc(CNc2ccc(NC(=O)CCC)cc2)cc1OCC	2%	?	?	i	-100%*
COc1ccc(NC(=O)c2csc3c2CCCC3)cc1	0%	-8%	i	i	i
O=C(Nc1nnc(-c2cccs2)o1)c1cccc(C(F)(F)F)c1	3.2µM*	7.1µM*	6.3µM*	i	i
CCc1cc(-c2n[nH]c(=S)n2CC)cs1	2%	?	i	·	i
CCCSc1ncc(Cl)c(C(=O)N2CCN(c3ccc(OC)cc3)CC2)n1	·	?	i	?	·
Cc1ccc(NC(=O)COc2ccc3oc4c(c3c2)CCCC4)cc1C	-5%	3%	i	i	·
CCCc1cc(N2CCN(c3ccccc3)CC2)n2cnnc2n1	·	20µM*	i	i	·
O=C(CSc1nc2c(c(=O)[nH]1)CCC2)Nc1ccccc1F	·	24%	i	i	·
Cc1cc(C)c(S(=O)(=O)Nc2cccc(-c3cn4ccccc4n3)c2)c(C)c1	·	6%	i	?	·
C#CCOc1c(Br)cc(/C=C2/C(=O)ON=C2C)cc1OCC	3%	16µM*	?	i	i
O=C(NCC(c1ccco1)S(=O)(=O)c1cccs1)c1ccccc1 (configuration not stated)	·	0%	i	i	·
Cc1ccc(-c2noc(-c3nnn(CC(=O)Nc4cc(C)cc(C)c4)c3N)n2)cc1	·	?	i	i	·
Cc1ccc(CSc2ccc3nnc(-c4ccccn4)n3n2)cc1	-1%	20µM*	i	i	i
CCOc1ccc2c(c1)NC(c1cccs1)=NC(c1ccc(F)cc1)=N2	·	19%	i	?	·
COc1ccc(C2C(=O)N(C3CCC(C)CC3)CC(=O)N2CCc2ccccc2)cc1OC (configuration not stated)	·	8%	i	i	·
Cc1c(CCNC(=O)c2ccco2)sc2nc(-c3ccc(F)cc3)nn12	·	?	i	i	·
O=C(NNC(=S)NC(=O)c1ccccc1)c1cccnc1	-11%	5%	i	i	i
COc1ccc(OC)c(NC(=O)c2cc(-c3ccc(F)cc3OC(C)C)n[nH]2)c1	-8%	22µM*	i	?	i
O=C(CSc1ccc2c(c1)OCCO2)Nc1ccc(Cl)cn1	8%	11µM*	i	i	i
CC(C)c1ccc2oc(-c3cc(N)ccc3O)nc2c1	-11%	20µM*	i	i	i
CC(C)(C)c1cc(Cl)c(O)c(NC(=S)NC(=O)c2cccnc2)c1	11%	8.9µM*	?	i	i
O=C1C=C(c2cccc(Cl)c2O)C[C@@H](c2ccc(Cl)cc2)C1	-15%	3.2µM*	i	?	i
